Compound activity: PubChem, National Center for Advancing Translational Sciences (NCATS)
Sampled rows, rich in hits. Any-hit rate of the full collection: about 12%.
JMJD2A Tudor inh: JMJD2A Tudor domain (human) inhibition; O75164; AlphaScreen JMJD2A-Tudor / H3K4me3 peptide binding; Potency, µM (top dose mostly 114 µM), inactives show at the highest dose activity change, negative = inhibition, usual class: inhibitors; hit rate 4.4% among 390,000; AID 504339; also: % is scaled to controls: 0 for no effect and ±100 for the full control effect; nearly all actives have a fitted effect of over 50% in size
Sfp PPTase inh: Sfp phosphopantetheinyl transferase inhibition. AID 1490. hit rate 3.5% among 310,000. Q9F4F7. Biochemical Sfp PPTase activity, qHTS. Potency, µM, without a hit: largest response in the series, negative = inhibition, actives largely listed as inhibitors;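 also: the enzyme is Sfp with the accession as filed and its product quenches rhodamine fluorescence; 0% = enzyme reaction without inhibitor and -100% = no enzyme wells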
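Sfp 15 nM + cpd, 15 min RT; start w/ rhodamine-CoA 5 uM, BHQ-2-YbbR 12.5 uM (final); 50 mM Hepes pH 7.6, 10 mM MgCl2, 0.01% NP-40, 0.01% BSA; read 525/598 nm at 0 and 30 min.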
BAZ2B block: inhibitors of human BAZ2B bromodomain | Q9UIF8 | AlphaScreen BAZ2B-H3K14Ac peptide displacement | Potency, µM (top dose mostly 114 µM), inactives show at the top dose activity change, negative = inhibition, usual class: inhibitors | hit rate 4.4% among 360,000 | AID 504333; also: % is scaled to controls: 0 for no effect and ±100 for the full control effect; nearly all actives have a fitted effect of over 60% in size
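Compounds, titrated to a top concentration of 110 uM, were incubated 30 min at room temperature with preformed BAZ2B/acetyl-K14 H3 peptide complex (50 nM each). Proximity signal was measured by AlphaScreen after 20 min with beads.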
TDP1 inh: blocks human tyrosyl-DNA phosphodiesterase 1. hit rate 0.28% among 350,000. Potency, µM (top dose mostly 130 µM), for inactives: at the highest dose activity change, negative = inhibition, usual class: inhibitors. recombinant TDP1, AlphaScreen DNA substrate cleavage. Q9NUW8; also: % is scaled to controls: 0 for no effect and ±100 for the full control effect; nearly all actives have a fitted effect of over 40% in size
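E. coli-derived human Tdp1, 1 nM final. Cpd preinc 15 min RT; substrate 15 nM final, 5 min RT; AS bead mix 10 ug/ml final, 10 min RT. Signal loss = tyrosine-FITC cleavage. No-enzyme wells = max signal.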
HP1b binding inh: HP1-beta chromodomain-methylated histone interaction inhibition; AlphaScreen HP1-beta / biotin-H3K9me3 peptide binding; P83916; hit rate 0.56% among 390,000; Potency, µM (top dose mostly 114 µM), for the others: top-dose activity change, negative = inhibition, usual class: inhibitors; also: nearly all actives have a fitted effect of over 70% in size
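AlphaScreen: HP1-beta (50 nM) preformed 30 min with biotin-H3(1-18)K9me3 peptide (50 nM) in PBS pH 7.4, 0.01% Tween-20. Compound added for 30 min at RT, then streptavidin donor/nickel chelate acceptor beads (10 ug/mL) for 30 min.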
G9a inh: inhibitors of human histone lysine methyltransferase G9a | Q96KQ7 | G9a H3K9 monomethylation, AlphaScreen, 2 h | Potency, µM (top dose mostly 102 µM), without a hit: top-dose activity, negative = inhibition, usual class: inhibitors | hit rate 8.8% among 350,000 | AID 504332; also: % is scaled to controls: 0 for no effect and ±100 for the full control effect; nearly all actives have a fitted effect of over 75% in size
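Enzyme 20 nM + cpd, 15 min RT; add b-H3K9 pep 500 nM / SAM 20 uM; 2 h RT; anti-H3K9me1 Ab 0.5 ug/mL + SA donor / anti-rabbit acceptor beads 20 ug/mL each, 10 min; AlphaScreen read.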
An asterisk follows results filed as active; ? = inconclusive; . = no result shown; [ ] = remark or other dose. Calls follow the shape of the dose curve; as a rule, active = well fitted curve in the direction sought with a large enough effect; inconclusive = small, poorly fitted or top-dose-only effect, or another doubt; inactive = no such curve, though single readings can be large; an effect the other way counts as inactive or inconclusive. Potency is read from the fitted curve at half-maximal effect.

SMILES	JMJD2A Tudor inh	Sfp PPTase inh	BAZ2B block	TDP1 inh	HP1b binding inh	G9a inh
C#CCOCCOCCOCCNc1nc(N2CCN(C(=O)[C@H]([C@@H](C)CC)n3cc(CCCN=C(N)N)nn3)CC2)nc(N2CCN(C(=O)[C@H]([C@@H](C)CC)n3cc(CCCN=C(N)N)nn3)CC2)n1	.	-7.9%	?	-6.6%	.	20µM*
CN1CCN(c2ccc(NC(=O)COc3ccc4ccccc4c3)cc2)CC1	-25.2%	5.2%	-18.4%	.	12.2%	35.5µM*
Cc1cccc(N2C(=NC(=O)c3ccccc3)SC3CS(=O)(=O)CC32)c1 (stereo not drawn)	-1.4%	-5.4%	-15.5%	-3.3%	25.6%	.
Cc1ccc(CN2C(=O)C(CC(C)C)Nc3ncnc(N4CCN(c5ccccn5)CC4)c32)cc1 (stereo not drawn)	79.4µM*	.	?	.	19.1%	?
COc1ccc(-c2nc(N=Nc3ccc(O)cc3)n[nH]2)cc1	?	5.9%	?	3.4%	-18.0%	2.4%[59 µM]
NS(=O)(=O)c1ccc(N2C(=O)C3CC=CCC3C2=O)cc1 (stereo not drawn)	-16.3%	19.5%	-14.4%	56.2µM*	25.0%	?
CC1=C(c2ccc(C)cc2)S(=O)(=O)NC1=NCc1ccccc1Cl	-28.1%	.	-16.0%	0.0%	27.0%	-31.3%[59 µM]
O=[N+]([O-])c1ccc(OCCN2CCCCCC2)cc1	2.82µM*	4.0%	50.1µM*	.	?	31.6µM*
COc1ccc2[nH]c3c(=O)n(CCCCC(=O)N4CCC(C(N)=O)CC4)c(=S)[nH]c3c2c1	3.55µM*	-21.0%	-8.8%	-4.9%	26.4%	?
CCC(C(=O)Nc1cc(C)ccc1C)n1c(=O)c(C(F)(F)F)nc2ccccc21 (stereo not drawn)	-14.3%	.	-3.5%	-5.3%	22.1%	-5.4%[59 µM]
O=C(C1=C[C@@H]2[C@H]3C(=O)N(c4ccccc4)C(=O)[C@H]3[C@@H](C(=O)c3ccc(Cl)cc3)N2C=C1)c1ccccc1	.	-9.4%	?	3.0%	.	11.2µM*
Cc1c(C(=O)Nc2cccc(C(F)(F)F)c2)sc2nc3n(c(=O)c12)CCCC3	-14.1%	.	-1.3%	6.5%	42.8%	3.55µM*
CC1(C)CC(C)(c2ccc(O)cc2O)N(c2ccc3ccccc3c2)C(=S)N1 (stereo not drawn)	?	24.7%	44.7µM*	5.0%	-33.3%	?
COc1ccc(NC(=O)Nc2ccon2)cc1OC	-6.8%	9.7%	9.5%	2.1%	41.8%	70.4%
CCCCC(=O)Nc1nnn(CCC)n1	-7.1%	6.9%	4.5%	4.5%	6.8%	4.0%[12.7 µM]
O=C(CN1CCN(S(=O)(=O)c2ccc(F)c(Cl)c2)CC1)N1CCOCC1	10.7%	.	-2.8%	3.7%	39.0%	1.12µM*
NC(=S)NCc1cccnc1	-7.4%	-0.6%	0.5%	.	26.2%	3.2%
O=C(CSCc1cnn(-c2ccccc2)c1-n1cccc1)NCc1ccccc1F	-7.3%	.	-17.7%	-2.9%	31.0%	-35.2%[59 µM]
COc1cccc(CNC(=O)C2CCN(S(=O)(=O)c3c(C)noc3/C=C/c3cccs3)CC2)c1	-13.7%	.	.	-2.3%	21.7%	9.7%[59 µM]
C=C(C)Cn1c(-c2ccncc2)n[nH]c1=S	50.1µM*	?	?	.	8.4%	14.1µM*
COc1ccc(Cl)cc1NC(=S)Nc1ccccc1C	14.1µM*	-7.8%	-3.2%	7.2%	-2.4%	.
CCC(CO)Oc1cc(NCc2ccccc2OC)c2ncn(C(C)C)c2c1 (stereo not drawn)	?	.	.	8.4%	7.6%	.
COCC(=O)Nc1nc2n(n1)C(c1ccccc1)CC(c1ccc(OC)cc1)N2 (stereo not drawn)	56.2µM*	-7.1%	?	3.0%	32.2%	?
CN(C)C(=O)CSc1nnc2sc3ccccc3n12	5.7%	-1.8%	-6.2%	-1.2%	21.2%	4.5%
CC(NC(=O)COc1ccc(/C=N/NS(=O)(=O)c2ccccc2)cc1)c1ccccc1 (stereo not drawn)	-2.9%	7.8%	7.7%	7.3%	23.8%	50.1µM*
SMILES	JMJD2A Tudor inh	Sfp PPTase inh	BAZ2B block	TDP1 inh	HP1b binding inh	G9a inh
CCS(=O)(=O)N1Cc2ccccc2CC1C(=O)N(C)CC(=O)Nc1ccc(OC)cc1 (stereo not drawn)	-10.6%	.	4.4%	0.1%	45.9%	?
O=C(CSc1nnc(-c2ccc(O)cc2)n1Cc1ccco1)c1ccccc1	-10.0%	?	-9.2%	3.6%	51.8%	50.1µM*
CC(=O)Oc1c(Sc2ccccc2[N+](=O)[O-])c(C)nn1C(C)(C)C	?	9.2%	?	5.1%	-18.2%	44.7µM*
S=C(NNc1cccc(Cl)c1)NC1CCCCC1	8.91µM*	-2.7%	35.5µM*	10.1%	?	28.2µM*
COc1ccc(C(CCNCc2ccc(N(C)C)cc2)C(C)C)cc1 (stereo not drawn)	31.6µM*	-0.3%	25.1µM*	11.4%	?	31.6µM*
Cc1noc(/C=C/c2ccco2)c1S(=O)(=O)N1CCC(C(=O)NC(C)c2ccccc2)CC1 (stereo not drawn)	-10.4%	-13.1%	-2.8%	0.0%	16.7%	?
S=C(Nc1ccc(N2CCOCC2)cc1)Nc1ccc2snnc2c1	?	-66.5%	-31.9%	5.0%	-13.5%	28.2µM*
COc1ccc(/C(O)=C2\C(=O)C(=O)N(c3cc(C)on3)C2c2cccc(OC)c2OC)cc1C (stereo not drawn)	-3.8%	16.7%	?	-1.9%	40.4%	50.1µM*
NC(=O)COC(=O)c1ccc(S(=O)(=O)NCc2ccco2)cc1	?	6.9%	?	15.8µM*	-13.8%	?
CC(=O)c1cccc(NC(=O)/C(=C/c2ccco2)NC(=O)c2ccco2)c1	-18.5%	8.2%	0.0%	2.6%	16.0%	73.8%
COc1ccc(NC(C)=[N+](C)CCNS(=O)(=O)c2ccc(Cl)cc2)cc1	25.1µM*	70.8µM*	56.2µM*	2.1%	?	?
COc1cccc(NC(=O)c2sc3nc(N4CCOCC4)c4c(c3c2N)CC(C)(C)OC4)c1	-7.6%	.	-0.2%	1.1%	36.8%	-4.0%[59 µM]
c1ccc(-n2c(Cc3cn4ccsc4n3)nnc2N2CCOCC2)cc1	50.1µM*	-7.5%	?	2.0%	22.6%	?
COc1ccc(NCC(=O)Nc2ccc(C#N)cc2)cc1Cl	-25.6%	3.3%	?	2.3%	19.5%	?
O=C(Nc1nnc(C2CC2)s1)C1CC(=O)N(c2ccc3c(c2)OCCO3)C1 (stereo not drawn)	44.7µM*	17.8%	50.1µM*	.	-27.1%	-14.0%[59 µM]
Cc1cc(=O)oc(C)c1C(=O)Nc1ccc(N(C)C)cc1	-20.9%	6.4%	-15.3%	0.0%	51.6%	?
S=C(NCc1ccco1)Nc1cc(-c2ccccc2)[nH]n1	?	1.2%	39.8µM*	8.2%	?	-150.9%[59 µM]
Cc1ccc(NC(=O)/C(=C\c2ccco2)NC(=O)c2ccco2)cc1	?	-20.1%	-1.5%	.	47.1%	28.2µM*
CCc1nnc(NC(=O)C(c2ccccc2)c2ccccc2)s1	-4.5%	13.3%	-13.5%	.	6.5%	21.7%
